Results as given in PubChem BioAssay (EPA / NIEHS).
Activity calls are given as the source filed them. The calls were made as follows: active = hit-call score of the fitted dose curve at least 0.9, where 1 is the maximum; inactive = score below 0.9.

Read-out: E-selectin (Homo sapiens) (UniProt P16581)
Test: BSK_LPS_Eselectin: BioMAP Diversity Plus: LPS Assay for Eselectin Biomarker Activity (AID 2283077)
Conditions: primary human HUVEC with PBMC; actives raise or lower the signal
Description: BSK_LPS is a cell-based, multiplexed-readout assay that uses umbilical vein endothelium and peripheral blood mononuclear cells, a human vascular primary cell co-culture, with measurements taken at 24 hours after chemical dosing in a 96-well plate.BSK_LPS_Eselectin is an assay component measured in the BSK_LPS assay. It measures E-selectin antibody related to regulation of gene expression using ELISA technology.Data from the assay component BSK_LPS_Eselectin was analyzed into 1 assay endpoint. This assay endpoint, BSK_LPS_Eselectin, was analyzed with bidirectional fitting relative to DMSO as the negative control and baseline of activity. Using a type of binding reporter, gain or loss-of-signal activity can be used to understand changes in the signaling as they relate to the gene SELE. Furthermore, this assay endpoint can be referred to as a primary readout, because this assay has produced multiple assay endpoints where this one serves a signaling function. To generalize the intended target to other relatable targets, this assay endpoint is annotated to the cell adhesion molecules intended target family, where the subfamily is selectins.
The levels of cell surface (or secreted, indicated by the prefix "s") biomarker endpoints were measured by ELISA. Overt cytotoxicity to cells in confluent adherent cultures (all systems other than the BT system) was assessed by measuring total protein levels using sulforhodamine B (SRB) staining in parallel cultures at the time of biomarker measurements, indicated as SRB endpoints. For proliferation assays for adherent cell types, individual cell types are cultured at sub-confluence and relative cell numbers quantified by SRB staining at time points optimized for each system (48 h: 3C and CASM3C systems; 72 h: BT and HDF3CGF systems; 96 h: SAg system). SRB was performed by staining cells with 0.1% SRB after fixation with 10% TCA and reading wells at 560 nm.Viability and proliferation of PBMC (T cells) was quantified by Alamar Blue reduction for the SAg and BT systems. For PBMC viability (referred to as PBMC Cytotoxicity within the assay endpoint names), cells were plated (75,000/well in a 96-well plate) and then chemical samples added for 1 h before addition of activators, SEB and TSST-1 (20 ng/mL final concentration each). Cells were incubated for 90 h. Then, Alamar Blue (20 uL/well) (Invitrogen, Cat DAL1100) was added for 6 h, and the plates were read with a fluorescence microplate reader at 546/580 nm (excitation/emission). For PBMC proliferation, cells were plated and activated as above but incubated for only 16 h prior to addition of Alamar Blue. Plates were read after 6 h.

Sequence of E-selectin (Homo sapiens) (P16581 whole entry, looked up): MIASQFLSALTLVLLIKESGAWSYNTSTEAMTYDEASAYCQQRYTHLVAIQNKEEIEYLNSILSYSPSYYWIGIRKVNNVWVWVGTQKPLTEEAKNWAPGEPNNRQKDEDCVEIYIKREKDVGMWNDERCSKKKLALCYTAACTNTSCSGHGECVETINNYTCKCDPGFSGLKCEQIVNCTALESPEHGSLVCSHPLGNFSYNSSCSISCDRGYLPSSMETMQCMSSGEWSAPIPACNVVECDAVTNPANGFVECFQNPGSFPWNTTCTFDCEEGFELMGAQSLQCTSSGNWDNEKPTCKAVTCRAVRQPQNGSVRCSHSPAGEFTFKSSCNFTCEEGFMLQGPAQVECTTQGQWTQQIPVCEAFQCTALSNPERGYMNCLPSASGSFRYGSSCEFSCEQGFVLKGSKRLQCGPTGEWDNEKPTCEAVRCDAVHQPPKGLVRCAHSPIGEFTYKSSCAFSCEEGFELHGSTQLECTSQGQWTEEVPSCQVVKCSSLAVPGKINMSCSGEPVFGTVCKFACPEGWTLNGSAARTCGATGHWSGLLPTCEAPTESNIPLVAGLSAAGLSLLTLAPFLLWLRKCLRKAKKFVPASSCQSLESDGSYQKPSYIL

Structure (SMILES) | AC50 | outcome
C=CC(=O)OCC(CC)(COC(=O)C=C)COC(=O)C=C | 2.93 µM (active) | –
CCOP(=S)(OCC)SCSCC | – | inactive
c1ccc2c(c1)sc1ccccc12 | – | inactive
CCCCC(CC)COC(=O)c1c(Br)c(Br)c(Br)c(Br)c1C(=O)OCC(CC)CCCC (stereo not given) | – | inactive
Cc1ccc(N)cc1N | – | inactive
CSC(C)(C)C=NO | – | inactive
CCOP(=S)(OCC)SCS(=O)(=O)CC | – | inactive
CCCCN(CCCC)SN(C)C(=O)Oc1cccc2c1OC(C)(C)C2 | 30.8 µM (active) | –
CC(C)Nc1ccc(Nc2ccccc2)cc1 | 12.9 µM (active) | –
CCOP(=S)(OCC)SCn1nnc2ccccc2c1=O | – | inactive
CCOP(=S)(OCC)SCSc1ccc(Cl)cc1 | – | inactive
CCOP(=S)(S)OCC | – | inactive
O=P(OCC(Br)CBr)(OCC(Br)CBr)OCC(Br)CBr (stereo not given) | – | inactive
Cc1cccc(N)c1 | – | inactive
Cc1ccc(O)cc1C | – | inactive
OCC(F)(F)OC(F)(F)C(F)(F)OC(F)(F)C(F)(F)OC(F)(F)CO | – | inactive
CC(C)(C)c1ccccc1OP(=O)(Oc1ccccc1)Oc1ccccc1 | 20 µM (active) | –
O=C(O)C(F)(F)OC(F)(F)C(F)(F)OC(F)(F)F | – | inactive
CCOP(=S)(Oc1ccc([N+](=O)[O-])cc1)c1ccccc1 (stereo not given) | – | inactive
Nc1ccc([N+](=O)[O-])cc1Cl | – | inactive

Structure (SMILES) | AC50 | outcome
CCN(CC)c1ccccc1 | – | inactive
ClC1=C(Cl)C2(Cl)C3C(Cl)C(Cl)CC3C1(Cl)C2(Cl)Cl (stereo not given) | 30.4 µM (active) | –
FC(F)(F)C(F)(C(F)(F)F)C(F)(F)C(F)(F)CC1CO1 (stereo not given) | – | inactive
O=C(O)C(F)(F)C(F)(F)C(=O)O | – | inactive
CCNc1nc(Cl)nc(NC(C)(C)C)n1 | – | inactive
O=P1(N(CCCl)CCCl)NCCCO1 (stereo not given) | – | inactive
CCOC(=O)c1ccccc1C(=O)OCC | – | inactive
c1ccc(OP(Oc2ccccc2)Oc2ccccc2)cc1 | – | inactive
CCC(C)(C)c1ccc(O)cc1 | – | inactive
CCCCCCCc1ccc(O)cc1 | 35.8 µM (active) | –
O=S1(=O)OCC2C(CO1)C1(Cl)C(Cl)=C(Cl)C2(Cl)C1(Cl)Cl (stereo not given) | – | inactive
CCCCC(CC)COP(=O)(Oc1ccccc1)Oc1ccccc1 (stereo not given) | 20 µM (active) | –
COP(=O)(O)OC | – | inactive
COP(N)(=S)OC | – | inactive
Cc1ccc2c(c1N)C(=O)c1ccccc1C2=O | – | inactive
[N-]=[N+]=[N-] | – | inactive
CC(C)(C)c1ccc(O)cc1 | – | inactive
c1cc2c3c(cccc3c1)CC2 | – | inactive
ClC(Cl)(Cl)c1ccccc1 | – | inactive
CCCCOCCOP(=O)(OCCOCCCC)OCCOCCCC | – | inactive
